Only some compounds are listed: those with a hit (about 3.5% of all), similar ones and a draw of the others.
Rv3671c protease: Rv3671c serine protease inhibitors, primary screen, biochemical, fluorescence polarization, M. tuberculosis H37Rv; AID 2606, 2010; P9WHR9; actives 0.048% (n = 320,000); inhibition, % at 5.96 µM; in the data active = inhibition above about 38%;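 also: extracellular domain of Rv3671c used as enzyme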
Target sequence (P9WHR9 whole entry, looked up, the tested form may be a part): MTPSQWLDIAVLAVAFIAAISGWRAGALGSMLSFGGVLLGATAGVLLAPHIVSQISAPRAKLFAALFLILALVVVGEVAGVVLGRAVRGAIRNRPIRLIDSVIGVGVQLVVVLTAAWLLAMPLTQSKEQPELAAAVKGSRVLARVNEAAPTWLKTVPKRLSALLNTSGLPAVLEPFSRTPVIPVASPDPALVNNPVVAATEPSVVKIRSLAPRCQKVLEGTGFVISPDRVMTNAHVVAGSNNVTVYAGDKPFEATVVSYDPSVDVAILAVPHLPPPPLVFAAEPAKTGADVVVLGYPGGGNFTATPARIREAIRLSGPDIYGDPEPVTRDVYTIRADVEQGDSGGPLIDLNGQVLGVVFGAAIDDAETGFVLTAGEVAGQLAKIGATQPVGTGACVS
GDH-TPI counter: GDH-TPI coupling enzyme inhibitors, primary screen, artefact control for M. tuberculosis FBA inhibitor project, biochemical, absorbance, full deck; GDH-TPI coupled enzyme counterscreen, NADH absorbance; inhibition, % at 4.8 µM; actives 1.2% (n = 360,000); AID 588335, 2011; in the data active = inhibition above about 30%
FBA Mtb inh: Mtb FBA enzyme inhibitors, primary screen, biochemical, fluorescence, strain H37Rv. Fructose-bisphosphate aldolase (Mycobacterium tuberculosis (strain ATCC 25618 / H37Rv)), …. purified M. tuberculosis FBA, fluorescence read-out. inhibition, % at 1 µM. actives 2.3% (n = 360,000). AID 588726, 2011; in the data active = inhibition above about 27%
UGM FP inh: M. tuberculosis UGM enzyme inhibitors, primary screen, biochemical, fluorescence polarization, single point; purified UGM, fluorescence polarization probe displacement; inhibition, % at 10 µM; AID 504406, 2011; actives 0.06% (n = 320,000); UDP-galactopyranose mutase (Mycobacterium tuberculosis (strain ATCC 25618 / H37Rv)), …; in the data active = inhibition above about 10%, passing the limit was not always enough
Hits are given with their value; - = inactive; . = no result shown; + = active, no number.

SMILES	Rv3671c protease	GDH-TPI counter	FBA Mtb inh	UGM FP inh
CSCCC(=O)N1CCC(n2nccc2NC(=O)CCCc2ccccc2)CC1	-	-	-	-
CC[C@@]1(C(=O)OC)N[C@H](CN(C)C(=O)c2ccc(F)cc2)[C@@H]2C(=O)N(Cc3ccccc3)C(=O)[C@@H]21	-	-	-	-
Cc1ccc(C(=O)N/N=C\C=C\c2ccc(Br)cc2)cn1	-	35	-	-
CCN(CC(=O)NCc1cccs1)C(=O)c1ccc(NS(=O)(=O)c2ccc(F)cc2)cc1	-	-	-	-
CC(C)N(C(=O)c1nn(C)c2c1CSc1ccccc1-2)C1CCCCC1	-	-	-	-
Cc1c(N=Cc2c(O)n(CCc3ccc(F)cc3)c(=O)[nH]c2=O)c(=O)n(-c2ccccc2)n1C	-	35.9	-	-
Cc1c(OCC(=O)NCCCN2CCCC2=O)ccc2c3c(c(=O)oc12)CCC3	-	-	-	-
COc1ccc(/C=N/NC(=O)c2cccc([N+](=O)[O-])c2)cc1O	-	32	-	-
CCNc1cc2n(c(=O)n1)CCc1cc(OC)c(OC)cc1-2	-	-	-	-
COc1ccc(/C=N/N=C/c2ccc(OC)c(OC)c2)cc1OC	-	-	-	-
COc1cc(-c2nc(-c3ccc4c(c3)-c3ccccc3S4(=O)=O)c(-c3ccccc3)[nH]2)cc(OC)c1O	-	-	-	-
CCOCCCn1c(=N)c(C(N)=S)cc2c(=O)n3cccc(C)c3nc21	-	-	77	-
O=C(O/N=C\c1ccc(N2CCCCC2)c([N+](=O)[O-])c1)c1cccc(Cl)c1	-	-	-	-
CCOc1ccc(/C=C(\C)C(=O)c2c(C)cc(C)[nH]c2=O)cc1	-	46	-	-
C[C@]12CC[C@H](O)CC1=CCC1C2CC[C@@]2(C)C1CC[C@@H]2NC(=O)[C@@H](N)Cc1cnc[nH]1 (some centres undefined)	.	-	-	.
Cc1ccc(/C=N/NC(=O)c2ccc3nc[nH]c3c2)o1	-	63	-	-
COc1ccc(CNC(=O)c2cn(Cc3ccccc3OC)c(=O)s2)cc1	.	-	-	.
COc1cc(/C=C/C(=O)Nc2ccc(C(C)=O)cc2)cc(OC)c1OC	-	45	-	-
CC1(C)CC(=O)c2sc(NS(C)(=O)=O)nc2C1	-	35.0	-	-
COc1ccccc1NC(=O)c1cc(N)cc(C(=O)Nc2ccccc2OC)c1	-	-	-	-
CN(C)CCCNC(=O)/C(=C\C=C\c1ccccc1)NC(=O)c1ccc([N+](=O)[O-])cc1	-	34	-	-
CC1CCCN(S(=O)(=O)c2ccc(NC(=O)C3CC(=O)N(c4ccccc4)C3)cc2)C1 (centres undefined)	-	-	-	-
CCCCn1c(-c2cccc(F)c2)nc2c1c(=O)[nH]c(=O)n2CC(C)C	-	-	-	-
N#Cc1c(N)c(C#N)c(-c2ccc3c(c2)OCO3)c2c1CCCC2	-	41	-	-
Cc1csc(NC(=O)CSCC(=O)O)c1-c1nc2ccccc2s1	-	34.6	-	-
SMILES	Rv3671c protease	GDH-TPI counter	FBA Mtb inh	UGM FP inh
O=C(Nc1ccc([N+](=O)[O-])cc1)N1CCCCC1	-	45	-	-
CC1=CC(c2ccc(Cl)cc2)n2nc(NC(=O)c3ccccc3)nc2N1 (centres undefined)	-	-	-	-
Cc1nc(S/C(=C/c2ccc(OCc3ccc(C(=O)O)cc3)cc2)C(=O)O)n[nH]1	-	31	-	-
CCOC(=O)c1nn(-c2ccccc2)c(=O)c(C#N)c1C	-	-	-	-
CCOc1ccc(C2=CS/C(=C(\C#N)c3nnc4n3CCCCC4)N2CC)cc1	-	32	-	-
O=C(N/N=C/c1ccc[nH]1)c1cccnc1	-	45	-	-
O=C(c1ccco1)N1CCN(C2CN(C3CCCCC3)S(=O)(=O)C2)CC1 (centres undefined)	.	.	-	.
Cc1cccc2nc(CNC(=O)C3CCC(=O)N(Cc4ccccc4F)C3)cn12 (centres undefined)	-	-	-	-
Cc1ccc(NC(=O)CN2C(=O)S/C(=C\c3ccc(OCC(=O)O)c(Br)c3)C2=O)cc1	-	-	-	-
COc1ccc(-c2cc(C)no2)cc1S(=O)(=O)Nc1cccc(C)c1	-	-	-	-
COC(=O)c1sccc1NC(=O)Cn1nnc(-c2ccccc2C)n1	-	-	-	-
COc1ccc(/C=C/c2ccc3ccccc3[n+]2C)cc1OC	-	-	-	-
COc1cc(OC)c(-c2nc3ccccc3s2)cc1OC	-	-	+	-
COc1cccc(C2Nc3ccccc3NC3=C2C(=O)CC(C)(C)C3)c1OC (centres undefined)	-	35	-	-
N#Cc1c(N)n(CCNC(=O)c2ccc(Cl)cc2)c2nc3ccccc3nc12	-	-	199	-
COc1cc(OC)cc(C(=O)N2CCN(C3CCCCC3)CC2)c1	-	-	-	-
CCCc1c(C(=O)N/N=C/c2sccc2C)nnn1-c1nonc1N	-	-	-	-
O=C(c1ccc(N2CCN(C3CC(=O)N(Cc4cccs4)C3=O)CC2)cc1)c1cccnc1 (centres undefined)	-	33	-	-
COc1ccc2oc3cc(NCCN(C)C)ccc3c(=O)c2c1	.	.	+	.
N#Cc1nc(-c2ccccc2F)oc1NCc1ccccc1	-	-	141.5	-
O=S(=O)(c1ccc(N2CCC(c3ccc(Cl)cc3)=N2)cc1)N(CCO)CCO	-	31.8	+	-
Cc1cc(OCCCC(=O)Nc2cccc(-n3cnnn3)c2)ccc1Cl	-	-	-	-
COc1ccc(OC)c(NC(=O)CSc2nnc3ccc(-c4ccccn4)nn23)c1	-	-	-	.
COc1ccccc1N1C(=O)S/C(=C\c2ccc(C)s2)C1=O	-	34.3	-	-
Cc1ccc(N(Cc2ccccc2)C(=O)Cc2ccc(S(=O)(=O)N3CCOCC3)s2)cc1	.	-	-	.
SMILES	Rv3671c protease	GDH-TPI counter	FBA Mtb inh	UGM FP inh
COC(=O)c1ccc(-c2ccc(/C=N/N3C(=O)C4C5C=CC(C6CC56)C4C3=O)o2)cc1 (centres undefined)	-	34	-	-
CC[C@@H](CO)NC(=O)[C@@H]1C=C2c3cccc4[nH]cc(c34)C[C@H]2N(C)C1	.	-	128	.
CCc1nc2c(OCC(=O)C(C)(C)C)cccn2c1N(C=O)Cc1ccccc1	.	-	-	.
O=C(Cc1ccccc1[N+](=O)[O-])Nc1ccc2c(c1)OCO2	-	-	-	-
CC(=O)c1cccc(-c2ccnc3c2CC(C(=O)Nc2cccc(Oc4ccccc4)c2)O3)c1 (centres undefined)	.	-	-	.
Fc1cccc(Cc2c(-c3cccc(Cl)c3)nc3ccc(Cl)cn23)c1	.	.	-	.
Cc1sc(NC(=O)c2ccco2)c(C(c2cccnc2)N2CCCC2)c1C (centres undefined)	-	31	-	-
O=C(Nc1cc(S(=O)(=O)N2CCOCC2)ccc1N1CCCC1)c1ccc2c(c1)S(=O)(=O)c1ccccc1C2=O	-	-	-	-
Cc1ccc(Cn2c(=N)c(C(=O)NCc3ccco3)cc3c(=O)n4ccccc4nc32)cc1	-	-	52	-
CC(C)n1c(=O)c2ccccc2n1Cc1cn(CCc2c[nH]c3ccccc23)nn1	.	.	-	.
CCOC(=O)c1c(N)n(CCCOC(=O)c2ccco2)c2nc3ccccc3nc12	-	-	+	-
CCOC(=O)/C(=C/C=C/c1ccccc1)NC(=O)c1ccccc1	-	-	-	-

Source: PubChem BioAssay
